# Experimental data from PubChem BioAssay AID1347423 (Functional Genomics Laboratory (NCATS/FGL), 2020).
# In all, about 52,000 sequences went through this assay and about 210 (0.4%) were called active. Shown is part of a subset that was picked to be rich in actives. Values without a mark were called inactive.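 How the source made its calls: active means gene whose silencing raises cell survival under the drug, median off-target-corrected z-score across its silencing RNAs 2 or more; inactive means the rest.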
# Test: Resistance to Poly (ADP-Ribose) Polymerase inhibitor: Gene Identification via Genome-wide siRNA Screen
# Settings: mouse BRCA2 R2336H ES cells, olaparib, CellTiter-Glo viability; hits give high values
# Procedure, shortened: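 Mouse BRCA2 R2336H ES cells were reverse-transfected with siRNA (20 nM final), treated at 48 h with 500 nM olaparib, and read by CellTiter-Glo after 72 h. Scores: MAD-based z per siRNA, median per gene, seed off-target correction.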
row,Sequence,z-score
1,CCGGUUGCUAGGCUAAACATT against Wdr68,-3.25
2,GGAAUUUGACAAACUCAGCTT against Rcn3,0.337
3,GGAUGUUCAUCUAUUUCUUTT against Mja1l,-0.191
4,GCGACAACGAUUUUGAAAUTT against Rsu1,0.756
5,CCCUUCACAACUUCUUAAUTT against Olfr872,0.609
6,CCCAAUAAAACUUCCGGGATT against BC021608,0.531
7,GGCUCUCUUAGUUGUAUCATT against Mrpl35,-1.03
8,GCCAGGAUAUGGAUAUGCATT against 1520401A03Rik,1.47
9,GCAAGUGGUAAUGGUGACCTT against Tex15,-0.249
10,GCUAUUAUUGCAAUGUCAGTT against Trim38,-0.00296
11,GGAUGAAAUUAACUCUGAATT against Adprt1,2.49 (active)
12,GGAGAACACUUUAAUGCUGTT against 9230106D23Rik,0.667
13,GGCUGUUUGUGGUAUAGGUTT against Lrrc3,1.52
14,GGGAUUUUCUGUGUAUCUUTT against D5Ertd33e,-0.0623
15,GGUUUGAGCUCUUUAUUUUTT against Cyp2j13,0.00818
16,GGACCAGCACCAUUUCCUATT against Tce4,-0.603
17,CCCACUCCAAACAUCUAAATT against Gadd45b,0.111
18,GGAGAUGCUGGACUGCUUUTT against Htr1b,-0.751 (active)
19,CCAUGAUGAUAAUCUGAAUTT against B930090D16Rik,0.709
20,GGUCAUAGGUACGUAUCCGTT against 6430529G09Rik,-0.0313
21,GCUGAAACCUCAUGAGGAGTT against Ptpn9,3.06 (active)
22,GGAAAAAUGGGAGUUUGAATT against 4932423M01Rik,-0.322
23,GGUGCCUGACCAAAAAGGATT against A830094I09Rik,2.67 (active)

row,Sequence,z-score
1,CCUCAAGAGAGCUACCGCATT against 1700018C11Rik,0.313
2,GGAAUUUUAUCAUUGGGACTT against 5031404N07,-0.078
3,GGGUUCCUCCUUUCACAGATT against Ppia,-0.754
4,GCCAUAUACAGGUUCAAAGTT against Msh6,0.613
5,GGAGGUCGCUUCCUAUUACTT against Tat,1.26 (active)
6,GGAACAGGAAUAACAUGACTT against V1re9,1.65
7,GGACUGAGGAAGAAUUUAATT against Grp58,-0.954
8,CGGACAGAUACAAUAGCUATT against BC057627,3.74 (active)
9,GGAGCAAUGUUGUCACAACTT against Fbln1,-0.548
10,GCUCUUCUCGCAUUCCUAUTT against Gpc2,-0.68
11,GGCAGAAGCAAUGAACUAUTT against Npm1,3.59 (active)
12,GGUACUCGGUUAUCAUGAATT against Olfr1403,1.39
13,GGAAAGUUGUAUUUGAUGUTT against Nudt7,0.299
14,GGAGACUCAGGAAAAAAUUTT against Olfr1424,0.238
15,GGAGCUCAGAUGCAAUGAGTT against Zfp393,-0.714
16,GGUGUUCGGUGUCCUGGAATT against Pctp,-1.75
17,GGUGAUAACUCCCUAGUAGTT against Rai12,-1.43
18,GGCUGUCUUGAUUUUGAUUTT against C3ar1,-0.0188
19,GCAGAUAUUCUCUGUGCAGTT against Ccnf,2.22
20,GGAAAUACGGCUUCAUCUATT against Cyp26a1,0.936
21,GGAGAAGAUCGGAUGGCGATT against Itgb5,-0.391
22,CGAUGAAAUCAUCACUAUCTT against Cyfip1,-0.619
23,GCAAUGAACUAUGAAGGCATT against Npm1,0.811 (active)

row,Sequence,z-score
1,GCACUGGAAUCAAACCAUCTT against Ppp2r5b,2.45 (active)
2,GGUCAAAAGAAACAGGUGUTT against 2310047I15Rik,0.438
3,GGACAUUCGUGGUUCCAUCTT against 4833412N02Rik,0.546
4,GGAGCAACAGCCAAAUACCTT against 1700001F22Rik,0.124
5,GGAUCCUUCAGCAUUCUUATT against Egr2,-0.406
6,CGUGUGAGGUUUGUGAAAGTT against Gzmf,-2.41
7,GGAAAACAGCUUUGAUUGGTT against E130009J12Rik,1.42
8,GCAACACAUUUGAACCACUTT against Usp15,2.9 (active)
9,GCGAACUCCUCUUUAGGCATT against Chrng,-0.258 (active)
10,GCCUUAAGUGGAUUUAGGATT against Hist1h2ae,1.22
11,GGCACAUGCCCUUUUCUACTT against Cog1,0.266
12,CCCACUAAGAAACAAUCUATT against Gp1ba,0.484
13,GCAAGUAUUAAGUAUGACGTT against Vps13c,0.194
14,CGAAGCUGCAAAGGAGAAGTT against Igf1,-0.732
15,CGUAUCAAACAGGAAAUGGTT against Arid5b,1.02
16,GCUUAAAGAUCGAUCCCGCTT against Slc38a4,0.666
17,GGAGUUGAUCAAGACAGAGTT against S100a5,-0.443
18,GGGAAUUGCUCACCUCCAUTT against Klre1,-0.871
19,GCCUAAAAAAUCUCUGUGATT against Zswim3,-1.39
20,CCUGCCUUUUCCUAAUGAATT against Ovca2,0.573
21,CGAGAUCACGAGAUCGGUUTT against Prdm4,2.21
